Bioassay records as filed in PubChem.
The list is not random: actives were taken first. Their share in the collection is about 7.9%.
HT1080 IDH1KD tx: kills HT-1080 cells with IDH1 knockdown. 360,000 compounds, 2% hits. Potency, µM (highest dose often 46.1 µM), for inactives: top-dose activity, negative = toxicity, most hits filed as cytotoxic. HT-1080 IDH1 knockdown viability, ATP luminescence, 48 h;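 further: 0% = DMSO wells and -100% = cell-free medium wells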
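Luminescent ATP read-out (CellTiter-Glo, 10 min at room temperature) after 48 h compound exposure at 37 °C gave viability of IDH1-knockdown HT-1080 cells. Activity was normalised to DMSO and cell-free wells, then fitted as concentration-response curves.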
KB-V1 MDR tox: KB-V1 MDR subline cytotoxicity; KB-V1 MDR cells viability, CellTiter-Glo, 72 h; 400,000 compounds, 3.4% hits; Potency, µM (highest dose often 46.1 µM), most hits filed as cytotoxic; further: on the % scale 0 is the no-effect control and ±100 the full control effect; nearly all actives have a fitted effect of over 60% in size
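Cells of the MDR subline KB-V1 are plated, dosed with compound at multiple concentrations, and incubated 72 h at 37 degrees C; CellTiter-Glo is then added and luminescence read after 10 min.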
KB-3-1 tox: KB-3-1 parental cell cytotoxicity; 400,000 compounds, 1.4% hits; AID 1347075; Potency, µM (highest dose often 46.1 µM), hits mostly cytotoxic; KB-3-1 viability, CellTiter-Glo ATP luminescence, 72 h; further: on the % scale 0 is the no-effect control and ±100 the full control effect; nearly all actives have a fitted effect of over 60% in size
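Luminescent ATP read-out (CellTiter-Glo) measures survival of drug-naive KB-3-1 cells after 72 h compound exposure at 37 °C. Titration series was screened from lowest to highest concentration, with DMSO vehicle plates as background controls.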
HT1080NT lethal: kills 2HG-producing HT-1080-NT fibrosarcoma cells | 360,000 compounds, 1.6% hits | Potency, µM (series often up to 46.1 µM), for inactives: at the highest dose activity, negative = less viability, most hits filed as cytotoxic | HT-1080-NT fibrosarcoma viability, CellTiter-Glo ATP luminescence, 48 h;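 further: NT is the 2HG producing partner of a matched IDH1 knockdown line; 0% = DMSO-treated cells and -100% = media-only wells without cells; nearly all actives have a fitted effect of over 55% in size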
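HT-1080-NT; 750 cells/well; 5% FBS RPMI; 48 h compound, 37 degrees C; CellTiter-Glo luminescence; curve fitting and curve-class assignment.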
SW480 rerep: DNA re-replication induction in SW480 cells. SW480 DNA re-replication, Hoechst DNA content imaging, 48 h. Potency, µM (highest dose often 46.1 µM), for inactives: top-dose re-replication activation, most hits filed as activators. 340,000 compounds, 1.8% hits; further: % of control where 0% means no effect; nearly all actives have a fitted effect of over 55% in size
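Per well, 250 cells were exposed to pinned compound for 48 hr. Nuclear DNA was visualised with Hoechst (40 min, 37 C) and total object intensity recorded by fluorescence scanning.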
MCF10A rereplic: inducers of DNA re-replication in MCF 10A breast cells; MCF 10A DNA re-replication, Hoechst nuclear intensity, 48 h; Potency, µM (series often up to 46.1 µM), without a hit: at the top dose activity, positive = re-replication, usual class: activators; 350,000 compounds, 2.9% hits; further: % of control where 0% means no effect; nearly all actives have a fitted effect of over 50% in size
* marks the source's active call; other numbers are inactive results; i = inactive; ? = inconclusive; · = not tested or not shown; ! = a repeat was not active; [ ] = remark or other dose. The call rests on the fitted dose curve; in most records, active means well fitted curve in the direction sought with a large enough effect; inconclusive means small, poorly fitted or top-dose-only effect, or another doubt; inactive means no such curve, though single readings can be large; an effect the other way counts as inactive or inconclusive. Potency means the concentration at half of the fitted maximal effect.

SMILES	HT1080 IDH1KD tx	KB-V1 MDR tox	KB-3-1 tox	HT1080NT lethal	SW480 rerep	MCF10A rereplic
O=C(COc1ccccc1)N1CCN(C/C=C/c2ccccc2)CC1	1.5%	16.4µM*	i	2.8%	13.9%	2.3%
COc1cccc(CN(C)C[C@@H]2OCc3ccccc3-c3c(n(C)c4ccccc34)C(=O)N([C@@H](C)CO)C[C@H]2C)c1	?	i	?	?	·	·
CC(C)COC(=O)OCN1C(=O)CN(CCN2CC(=O)N(COC(=O)OCC(C)C)C(=O)C2)CC1=O	9.4%	i	i	23.1%	?	?
CCOc1ccc2nc(N(CCN(CC)CC)C(=O)c3ccc([N+](=O)[O-])cc3)sc2c1	-6.3%	i	i	-9.0%	?	?
O=C1C=C(N2CC2)c2ccccc2C1=O	?	i	20.6µM*	23.1µM*	·	·
N#Cc1cccc(NC(=O)CSc2nc3c(cc2C#N)N2CCC3CC2)c1	·	i	?	·	·	·
CC(C)COP(=O)(c1ccc(N(C)C)cc1)C(Nc1ccccc1)c1ccccc1 (stereo unspecified)	-5.8%	?	?	-11.5%	?	?
O=C(Nc1ccc(C(F)(F)F)cc1)c1cccn(Cc2ccc3c(c2)OC(F)(F)O3)c1=O	-3.7%	2.91µM*	8.2µM*	-13.5%	-8.4%	?
COc1cc2c3c(c1OC)-c1cc(O)ccc1CC3NCC2 (stereo unspecified)	1.6%	i	i	1.3%	-0.3%	0.8%
COc1cccc(C2SCC(=O)Nc3c2c(C)nn3-c2ccc(C)c(Cl)c2)c1OC (stereo unspecified)	·	i	i	·	·	·
CC([C@H](O)c1ccccc1)N(C)C (stereo partly specified)	·	·	·	·	-6.0%	-4.2%
C[C@H]1O[C@@H](OC2CC[C@]3(C=O)[C@H]4CC[C@]5(C)[C@@H](C6=CC(=O)OC6)CC[C@]5(O)[C@@H]4CC[C@]3(O)C2)CC2OC(C)(C)OC21 (stereo partly specified)	0.103µM*	?	?	0.184µM*	?	?
CCOc1ccc(CN2C(=O)c3ccccc3Sc3ccc(C(=O)N4CCC5(CC4)OCCO5)cc32)cc1	·	i	i	·	·	·
CN1C(=O)[C@@H](NC(=O)c2cc3ccccc3[nH]2)N=C(c2ccccc2)c2ccccc21	·	·	·	·	?	-1.2%
COc1cc2c3cc1Oc1cc(ccc1O)C[C@@H]1c4c(cc(OC)c(O)c4Oc4ccc(cc4)C[C@H]3N(C)CC2)CCN1C	8.2%	?	i	11.0%	10.3µM*	18.4µM*!
O=S1(=O)N(CCN2CC=C(c3c[nH]c4cc(F)ccc34)CC2)c2cccc3c2N1CCC3	16.4µM*	?	?	13µM*	?	?
O=[N+]([O-])c1ccc(N2CC2)c([N+](=O)[O-])c1	9.3%	?	?	7.4%	-9.3%	-36.0%
CCN(CC)S(=O)(=O)c1ccc(C(=O)O)cc1	-3.9%	i	i	-1.6%	?	0.8%
O=C(Nc1ccc2nc(-c3cccs3)c(-c3cccs3)nc2c1)NC1CC1	?	?	i	?	?	17.8µM*
Cc1ccc(-c2cc(-c3ccccc3)cc(-c3ccccc3)[n+]2-c2ccccc2)cc1	11.6µM*	i	?	?	12.8%[9.22 µM]	23.1µM*
NC(=O)c1sc2nc3c(c(-c4cccs4)c2c1N)CCCC3	·	·	·	·	-422.5%	?
C[C@]12CCC(=O)C(O)=C1CC[C@@H]1[C@H]3CCC(=O)[C@@]3(C)CC[C@@H]12	·	·	·	·	-1.6%	14.9%
O=C(CF)N(O)c1ccc(C=Cc2ccccc2)cc1	?	i	i	-22.0%	10.3µM*	6.51µM*
COc1cc2c3c(c1OC)Oc1ccc(cc1)C[C@H]1c4c(cc(OC)c(OC)c4Oc4ccc(cc4)C[C@@H]3N(C)CC2)CCN1C	-24.6%	i	i	-16.6%	2.59µM*	?
COc1ccc2c3c1OC1C(=O)CC[C@@]4(O)[C@@H](C2)N(C)CC[C@]314 (stereo partly specified)	20.6µM*	i	?	?	?	?
SMILES	HT1080 IDH1KD tx	KB-V1 MDR tox	KB-3-1 tox	HT1080NT lethal	SW480 rerep	MCF10A rereplic
Cc1ccccc1N1C(=O)NC(=O)/C(=C\c2cc(Br)c(N3CCOCC3)o2)C1=O	-2.0%	i	i	1.0%	?	7.31µM*
Cc1ccc(OP(=O)(NCc2ccccc2)Oc2ccc(C)cc2)cc1	0.5%	14.6µM*	?	-1.2%	?	?
CC(C)n1c(=O)c(C=Nc2cccc([N+](=O)[O-])c2)c(O)n(CCc2ccccc2)c1=O	-11.2%	i	i	-9.3%	-2.9%	23.1µM*
c1ccc(CCN2CCOCC2)cc1	·	i	i	·	·	·
Clc1ccc(Cl)cc1	·	·	·	·	1.5%	-1.2%
CC(C)(O)C(Cl)(Cl)Cl	·	·	·	·	0.7%	-0.1%
O=C(NC(=O)c1c(F)cccc1F)Nc1cc(Cl)c(OC(F)(F)C(F)C(F)(F)F)cc1Cl (stereo unspecified)	·	·	·	·	0.9%	19.1%
O=C(Nc1ccccc1)c1c(O)c2c(n(Cc3ccco3)c1=O)CCCC2	10.3%	i	?	12.9%	-3.8%	2.4%
C[C@@H](N)[C@@H](O)c1ccc(O)c(O)c1	·	·	·	·	10.5%	-1.5%
Fc1ccc(C(OCCN2CCCC2)c2ccc(F)cc2)cc1	-10.1%	?	i	-10.7%	-0.2%	?
CCN(C(=O)COC(=O)c1cc(C)n(C2CC2)c1C)c1ccccc1	19.6%	2.59µM*	i	4.0%	-2.2%	?
Cc1cccc(N2C(=O)NC(=O)/C(=C\c3cc(C)n(-c4sc5c(c4C#N)CCCC5)c3C)C2=O)c1C	16.4µM*	?	i	?	-29.3%	20.6µM*
O=C(Cc1c[nH]c2ccccc12)NNCc1ccc(N(CCCl)CCCl)cc1	-15.2%	i	?	-6.6%	16.4µM*	24.7%
Cc1ccc(NP(=O)(Oc2ccccc2)Oc2ccccc2)cc1	-5.6%	i	i	-17.4%	9.0%[1.84 µM]	-0.1%
c1ccc(CCCN2CCN(CCOC(c3ccccc3)c3ccccc3)CC2)cc1	23.1µM*	10.3µM*	?	23.1µM*	?	5.17µM*
O=c1oc2cccnc2n1CCS(=O)(=O)c1ccc(F)cc1	-3.0%	i	i	-11.2%	?	20.6µM*
O=C1CN=C(c2cc([N+](=O)[O-])ccc2Cl)c2cc([N+](=O)[O-])ccc2N1	-16.5%	i	i	-0.1%	1.64µM*	?
O=[N+]([O-])c1ccc(Sc2nc3ccccc3o2)c([N+](=O)[O-])c1	2.82µM*	?	i	12.6µM*	4.11µM*	11.6µM*
O=C(Nc1ccc(Oc2ccc(Cl)cc2)c(Cl)c1)c1cc(I)cc(I)c1O	?	?	?	?	9.8%	?
Cc1cccc(-n2c(/C=C/c3cn(C)c4ccccc34)nc3ccccc3c2=O)c1	·	i	i	·	·	·
CCCCCn1c(=O)c(C(=O)Nc2ccccc2)c(O)c2ccccc21	5.8%	i	i	6.5%	0.7%	12.4%
COc1cc(CN2CC3CC(C2)c2cccc(=O)n2C3)cc(OC)c1OC (stereo unspecified)	0.2%	i	i	2.6%	1.0%	25.9µM*
O=C1CCCCC1	4.9%	i	i	26.5%	-40.0%	5.6%
